CRE Fsk mod: alters forskolin-stimulated CRE reporter signaling in CHO cells. CHO CRE-bla reporter (cAMP response element driving beta-lactamase), forskolin EC10, beta-lactamase ratio. Potency, µM (top dose mostly 38.2 µM), for the others: at the highest dose activity change, negative = inhibition, usual class: activators. 71,000 tested, 2.5% active. AID 662; active = well fitted activation curve with a large enough effect in the signal ratio, with a control signal flat, not every such curve was filed as active; inconclusive = small, poorly fitted or top-dose-only effect, or effect the other way, or a change in a side signal; the % refers to the signal ratio; also: % of control where 0% means no effect
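CRE-bla CHO reporter cells treated with compound titration plus EC10 NKH 477 (water-soluble forskolin), incubated 3 h at 37 °C; CCF4 loading 2 h at room temperature, 460/530 nm emission ratio read, AC50 values derived for positive or negative modulators.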
IkB sig inh: suppresses IkB signaling in ABC-DLBCL reporter cells; ABC-DLBCL IkBa-CBG/CBR dual luciferase ratio, 4 h; response scale: scaled: untreated 0%, proteasome inhibitor 100%; Potency, µM (doses to about 57.1 µM), inactives show at the highest dose IkBa stabilization activation; 110,000 tested, 0.04% active; active = well fitted curve in the direction sought with a large enough effect in the signal ratio, not every such curve was filed as active; inconclusive = small, poorly fitted or top-dose-only effect, or a change in a side signal; the % refers to the signal ratio;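 also: the direction sought is a rising ratio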
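In this assay, an IκBα–CBG68 fusion accumulates when IKK-driven degradation is blocked; native CBR normalizes for cell number. OCI-Ly3 cells were treated 4 h with compound and doxycycline, then green and red light read after Chroma-Glo addition.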
TSHR agonist: activates the human thyroid stimulating hormone receptor; P16473; HEK293-CNG-TSHR cells (CNG channel as cAMP sensor), membrane potential dye, cAMP; Potency, µM (highest dose often 57.1 µM), for inactives: at the highest dose activation, actives largely listed as activators; 73,000 tested, 0.48% active; active = well fitted activation curve with a large enough effect in the main read-out, with a control signal flat, not every such curve was filed as active; inconclusive = small, poorly fitted or top-dose-only effect, or a change in a side signal; inactive = no such curve, though single readings can be large or run the other way; % of control where 0% means no effect;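 also: the control signal comes from parental cells without the receptor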
Target sequence (P16473 whole entry, looked up): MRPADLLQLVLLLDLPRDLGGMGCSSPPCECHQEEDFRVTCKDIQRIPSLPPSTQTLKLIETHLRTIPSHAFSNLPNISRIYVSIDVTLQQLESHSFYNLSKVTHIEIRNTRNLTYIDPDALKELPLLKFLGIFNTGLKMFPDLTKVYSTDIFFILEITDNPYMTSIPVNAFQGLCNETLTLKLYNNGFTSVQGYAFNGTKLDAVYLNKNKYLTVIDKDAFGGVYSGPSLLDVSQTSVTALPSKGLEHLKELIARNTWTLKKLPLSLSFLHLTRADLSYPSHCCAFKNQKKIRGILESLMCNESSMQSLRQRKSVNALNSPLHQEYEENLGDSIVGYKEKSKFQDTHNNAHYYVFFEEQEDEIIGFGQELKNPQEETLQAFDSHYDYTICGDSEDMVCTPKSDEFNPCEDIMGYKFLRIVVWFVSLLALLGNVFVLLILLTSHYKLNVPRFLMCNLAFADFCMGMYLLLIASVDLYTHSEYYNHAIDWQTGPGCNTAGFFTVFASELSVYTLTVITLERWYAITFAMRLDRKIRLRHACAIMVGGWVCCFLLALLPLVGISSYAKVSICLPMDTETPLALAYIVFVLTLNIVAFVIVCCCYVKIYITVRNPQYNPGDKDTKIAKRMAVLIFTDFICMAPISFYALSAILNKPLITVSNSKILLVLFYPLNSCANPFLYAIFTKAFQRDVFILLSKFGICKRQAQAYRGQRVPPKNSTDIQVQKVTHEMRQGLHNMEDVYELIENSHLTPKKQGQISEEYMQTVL
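cAMP rise detected as CNG-channel membrane depolarization by fluorescent dye (emission 590 nm), 30 min after compound, following 60 min dye loading containing 100 uM RO 20-1724 at room temperature. Cells: TSHR/CNG HEK 293, with parental CNG HEK 293 as control.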
Hsp90 Hop PPI: changes Hsp90-Hop TPR2A binding signal, up or down; AlphaScreen TPR2A-His6 binding biotin-Hsp90 C-terminal peptide; Potency, µM (titrated, usually from 57 µM), for the others: at the top dose activity change, negative = inhibition; 71,000 tested, 0.44% active; active = well fitted curve in either direction with a large enough effect; inconclusive = small, poorly fitted or top-dose-only effect, or another doubt; also: % is scaled to controls: 0 for no effect and ±100 for the full control effect
HEK293 cAMP cs: raises cAMP in parental HEK293 cells, TSHR agonist counter-screen | AID 938 | parental HEK293 CNG cAMP sensor, membrane potential fluorescence | 73,000 tested, 2.5% active | Potency, µM (doses to about 57.1 µM), for the others: at the highest dose activation, most hits filed as activators; active = well fitted activation curve with a large enough effect; inconclusive = small, poorly fitted or top-dose-only effect; inactive = no such curve, though single readings can be large or run the other way; also: % of control where 0% means no effect; nearly all actives have a fitted effect of over 55% in size
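Parental HEK 293 cells stably expressing a modified CNG channel (no TSHR) report cAMP rise as membrane depolarization. Membrane potential dye with 100 uM RO 20-1724 was loaded for 60 min at room temperature, then compound added for 30 min; fluorescence read at 590 nm.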
An asterisk follows results filed as active; ? = inconclusive; . = no result given; [ ] = dose if it differs, or a comment. Shown are actives, neighbours in structure and some others; about 3.5% of the full set was active somewhere. Potency is read from the fitted curve at half-maximal effect.

SMILES | CRE Fsk mod | IkB sig inh | TSHR agonist | Hsp90 Hop PPI | HEK293 cAMP cs
C=CCn1c(=N)c(C(=O)NCCCOC)cc2c(=O)n3ccccc3nc21 | 10µM* | 0% | -3% | -5% | 4%
COc1ccc(-c2cc(-c3c(O)c(OC)c4occc4c3OC)[nH]n2)cc1OC | 10µM* | ? | 1% | -18% | -19%
COc1ccc(NC(=O)CSc2nc3ccccc3c(=O)n2-c2ccc3c(c2)OCO3)c(OC)c1 | 4µM* | -2% | 23% | -3% | 2%
CCCCc1c(O)nc(SCC(=O)Nc2ccc3c(c2)CCC3)[nH]c1=O | 0% | 0% | -7% | 2% | -18%
COC(=O)c1ccc(CSc2nc3c(cnn3-c3ccccc3)c(=O)[nH]2)o1 | 4µM* | 0% | 26% | -2% | -5%
CCO[C@H](c1cc(OC)cc([N+](=O)[O-])c1OC)[C@H](C)/C=C\CC(=O)OC | . | . | 13%[11.4 µM] | . | 3%[11.4 µM]
C[C@@H](c1ccccc1)N1C(=O)[C@H]2[C@@H]3[C@H](O)C=CC(=O)[C@H]3CC[C@H]2C1=O | . | . | 8%[11.4 µM] | . | -2%[11.4 µM]
CCCn1c(-c2ccc(F)cc2)nc2c(N3CCC(N(C)C)C3)nc(C)nc21 (stereo not drawn) | 17% | . | ? | -4% | ?
CC(C)CC(OC(=O)c1cccs1)C(=O)NCC1CCCO1 (stereo not drawn) | -1% | 0% | -2% | -1% | -15%
Cc1csc(B(O)O)c1 | . | . | 1% | . | 16%
COc1ccc(CNC(=O)c2ccc3nc(CCc4ccccc4)oc3c2)c(OC)c1 | . | -2% | . | . | .
NC(=O)c1ccc([N+](=O)[O-])cc1 | -10% | -1% | ? | -2% | ?
COc1ccc(OC2C=CC(c3ccccc3)OC2CO)cc1 (stereo not drawn) | . | . | 2%[11.4 µM] | . | -2%[11.4 µM]
N[C@@H](Cc1ncccn1)C(=O)O | -6%[7.6 µM] | -1%[11.4 µM] | -5%[11.4 µM] | -3%[11 µM] | 14%[11.4 µM]
COc1cc(OC)cc(C(=O)OCn2nnc3ccccc3c2=O)c1 | 13µM* | -5% | ? | 0% | ?
CCOC(=O)c1c(NC(=O)Cc2cccs2)sc(C)c1C | ? | 3% | ? | 18% | 25µM*
CCCn1c(-c2ccc(F)cc2)nc2c(NCCN(C)C)nc(C)nc21 | 12% | . | ? | -5% | ?
O=C(NCc1ccccc1Cl)c1ccc(CS(=O)(=O)c2ccc(Br)cc2)o1 | . | 7% | . | . | .
CN1CCCC2(CCN(C(=O)c3cc(C(F)(F)F)cc(C(F)(F)F)c3)CC2)C1 | -11% | 5%[11.4 µM] | ? | 3% | ?
Cc1ccc(-c2nc3scc(CCNS(=O)(=O)c4c(C)noc4C)n3n2)cc1 | . | -1% | . | . | .
N#Cc1c(N)nc(SCc2ccccc2)c(C#N)c1-c1ccco1 | 3.2µM* | ? | 26% | 17% | 15%
Cc1oc2c(O)c(O)ccc2c(=O)c1-c1cnn(-c2ccccc2)c1 | -11% | ? | ? | -6% | -32%
CCCCc1nn2c(=O)cc(COC(=O)c3ccccc3NC(=O)c3ccccc3OC)nc2s1 | . | 0% | . | . | .
CCOc1ccc(-c2nc(C#N)c(NCc3ccc4c(c3)OCO4)o2)cc1 | ? | 1% | . | 2% | 6%
Cc1ccc(S(=O)(=O)Oc2cc(S(=O)(=O)O)cc3cc(S(=O)(=O)O)cc(N)c23)cc1 | 6%[7.6 µM] | 1%[11.4 µM] | 3%[11.4 µM] | 0%[11 µM] | 5%[11.4 µM]
SMILES | CRE Fsk mod | IkB sig inh | TSHR agonist | Hsp90 Hop PPI | HEK293 cAMP cs
CC(C)c1nc(SCC(=O)Nc2cccc(C(F)(F)F)c2)c2c(=O)n(C)c(=O)n(C)c2n1 | 3.2µM* | 2% | 13% | -2% | -1%
C1COC1 | -13% | -1% | ? | 0% | ?
Fc1cccc(-c2cc3nc4c(c(N5CCN(c6cnccn6)CC5)n3n2)CCCC4)c1 | -17% | ? | -1%[11.4 µM] | 0% | -2%
O=C(CCn1nc(-c2ccccc2)c2ccccc2c1=O)N1CCN(c2ccccc2)CC1 | ? | ? | ? | -9% | 25µM*
Cc1ccc(S(=O)(=O)N[C@H](CN)C(=O)O)cc1 | 3%[7.6 µM] | 0%[11.4 µM] | 0%[11.4 µM] | -1%[11 µM] | 10%[11.4 µM]
COc1ccc2nc3c(c(-c4ccccc4)c2c1)CCC3 | 10µM* | . | ? | 12% | 25µM*
Cc1ccccc1CS(=O)(=O)Cc1ccc(C(=O)NCCCN2CCOCC2)o1 | 0% | 2% | -1%[11.4 µM] | -17% | -2%
CCC(=O)Nc1nonc1-c1nc2ccccc2n1Cc1ccccc1 | ? | -3% | ? | ? | 20µM*
CCc1nnc(NC(=O)CSc2nc3c(cc2C#N)CCC3)s1 | 1.6µM* | -2% | -9% | -3% | 6%
CCc1ccc(-c2cn(-c3nc(C)cc(C)n3)c(=N)o2)cc1 | ? | ? | ? | -9% | 25µM*
CCOC(=O)C1=C(C)Nc2ncnn2C1c1ccc2c(c1)OCO2 (stereo not drawn) | 7% | 0% | 3.2µM* | -3% | 24%
CCNc1nc2c(c(=O)[nH]c(=O)n2C)n1Cc1ccc(F)cc1 | 10µM* | 3% | -6% | -2% | 9%
C[C@@H](C(=O)O)/C(=C/c1ccc2c(c1)OCO2)C(=O)O | 0%[7.6 µM] | 0%[11.4 µM] | 3%[11.4 µM] | 2%[11 µM] | 1%[11.4 µM]
COc1ccc(Cn2nnnc2C(CC(C)C)N2CCN(c3ccccc3)CC2)cc1 (stereo not drawn) | ? | 2% | ? | 1% | ?
CC1CN(c2oc(-c3ccco3)nc2S(=O)(=O)c2ccccc2)CC(C)O1 (stereo not drawn) | -14% | 2% | 25µM* | 0% | 27%
CCOc1cc(C2CC(=O)Nc3cc4c(cc32)OCCO4)ccc1O (stereo not drawn) | . | 1% | . | . | .
C=C(N(C)C)[C@]1(C)C[C@H]1[C@H](NC(=O)CNC(=O)OCc1ccccc1)c1ccccc1 | -9% | . | ? | -2% | 16µM*
CC(C)CC1N=C2c3ccccc3N=C(SCc3cc(=O)n4ccccc4n3)N2C1=O (stereo not drawn) | 3.2µM* | -2% | 5% | 9% | 15%
Cc1ccccc1-c1nc(CS(=O)(=O)CC(=O)NCc2ccccc2)c(C)o1 | -5% | 2% | 16µM* | -1% | 27%
CC1CCc2c(nc3ncnn3c2N2CCN(c3ccccc3)CC2)C1 (stereo not drawn) | 5% | -1% | ? | -6% | 25µM*
CCn1c(SCC(=O)N2c3ccccc3Sc3ccccc32)nc2c1c(=O)n(C)c(=O)n2C | 4% | 0% | 20µM* | 1% | 7%
CCNc1ncc2nc(-c3ccc(F)cc3)c(=O)n(CCC#N)c2n1 | 3.2µM* | -3%[11.4 µM] | 3% | -6% | 9%[0.457 µM]
